# In PubChem BioAssay AID1347155 (National Center for Advancing Translational Sciences (NCATS), 2019):
# Several values for one entry are separate records, joined by “and”; a condition that tells them apart may be missing. Identical values can stand only once. Records with an inconclusive call do not appear. Where a call stands in place of a potency, no number is given. Activity calls are given as the source filed them. Calls follow the shape of the dose curve; as a rule, active = well fitted inhibition curve with a large enough effect; inconclusive = small, poorly fitted or top-dose-only effect; inactive = no such curve, though single readings can be large or run the other way. *1 amine or outer side, *2 acyl side, *3 side chain or, on linkers, in order; H or OH if unused. Where a SMILES comes first, the peptide text is derived from it. Bridges are numbered along the chain shown (N, C = ends). Roman numbers before positions name the chains, in order. [ ]: non-standard residue; d: D form. ξ: configuration not given here. Actinocin(9to1) = Cc1c2oc3c(C)ccc(C(=O)[*:1])c3nc-2c(C(=O)[*:2])c(N)c1=O; aThr = C[C@H](O)[C@H](N)C(=O)O; NMeV = CN[C@H](C(=O)O)C(C)C; ξNMeV = CNC(C(=O)O)C(C)C; ξV = CC(C)C(N)C(=O)O; Sar = CNCC(=O)O
# Tested on: Zika virus NS2B-NS3 protease (linked)
# Assay: Optimization screen NINDS Rhodamine qHTS for Zika virus inhibitors: Linked NS2B-NS3 protease assay
# Conditions: fluorogenic rhodamine substrate; series mostly up to 105 µM
# From the text: Avindra Nath, Ph.D., National Institute of Neurological Disorders and Stroke (NINDS), Bethesda, MD
# Radhakrishnan Padmanabhan, Ph.D., Georgetown University (GU), Washington D.C.
# Zika Virus causes congenital defects, including microcephaly and is associated with Guillain-Barre syndrome, eningoencephalitis and myelitis in infected adult. […] Using a target-based approach, we hope to establish a screening paradigm to uncover novel, cell-active NS2B-NS3 protease (Zika Virus) specific inhibitors from NCATS' collection of small molecules using qHTS.
# Four assay panel was created to identify potential Zika Virus inhibitors. Namely, (1) GU unlinked NS2B-NS3 AMC tagged protease qHTS, (2) GU unlinked NS2B-NS3 Rhodamine tagged protease qHTS, (3) NINDS linked NS2B-NS3 AMC tagged protease qHTS, (4) NINDS linked NS2B-NS3 Rhodamine tagged protease qHTS. Active compounds were re-acquired and re-screened to confirm inhibition. Inhibitors were further screened against various confirmatory and counterscreens in dose response format.
# Early Translation Branch (ETB)
# National Center for Advancing Translational Sciences (NCATS), Rockville, MD
# National Institute of Health (NIH), Bethesda, Maryland
# For the linked assay, Nath lab (NINDS) provided the purified linked NS2B-NS3 protease which is consists of hydrophilic domain of NS2B linked to the NS3 protease domain by a flexible (-GGGGSGGGG-) linker. Control compound aprotinin is obtained from Thermo Scientific (#78432; Waltham, Massachusetts). Rhodamine110 substrate ([N-Cbz]-Nle-Lys-Arg-Arg-Rhod110-Arg-Arg-Lys-Nle-[N-Cbz]) was purchased from either Genscript or Bachem.
# 1536-well Protease (Rhodamine110 Substrate) Assay:
# Briefly, 3 microL of enzyme (25 nM final concentration), in assay buffer (10 mM Tris-HCl pH 8.0 with 0.01% Tween 20) were dispensed into a 1,536-well solid-bottom black plate (Greiner Bio One, Monroe, NC). Twenty-three nL of compounds (final concentration range 7.28 nM to 114 microM) or control Aprotinin (final concentration range 3.47 nM to 114 microM) were transferred via Wako Pin-tool (Wako Automation, Richmond, VA). Samples were incubated (room temperature, protected from light) for 15 minutes followed by a 1 microL Rhodamine110 substrate addition (1.5 microM final concentration). Plates were then immediately read on a ViewLux High-throughput CCD imager (PerkinElmer, Waltham, MA) equipped with FITC fluorescence optics (480(20) nm excitation, 540(25) nm emission), then incubated (room temperature, protected from light) for 15 minutes (~15% conversion). The change in fluorescence intensity over the 15-minute reaction period was normalized against no-inhibitor and no-enzyme controls and the resulting percent inhibition data were fitted to a 4-parameter Hill equation. Aprotinin was used as intraplate control.
row,SMILES,Potency
1,CC(C)C[C@@H](NC(=O)[C@H](Cc1ccccc1)NC(=O)c1cnccn1)B(O)O,inactive
2,"Cc1c2oc3c(C)ccc(C(=O)N[C@@H]4C(=O)NC(C(C)C)C(=O)N5CCC[C@H]5C(=O)N(C)CC(=O)N(C)C(C(C)C)C(=O)O[C@@H]4C)c3nc-2c(C(=O)N[C@@H]2C(=O)NC(C(C)C)C(=O)N3CCC[C@H]3C(=O)N(C)CC(=O)N(C)C(C(C)C)C(=O)O[C@@H]2C)c(N)c1=O (stereo not given in full) (I: T[ξV]P[Sar][ξNMeV] / II: T[ξV]P[Sar][ξNMeV]; ester I:1-I:C, II:1-II:C; linker I:N-II:N via Actinocin(9to1))",inactive
3,Cc1ccccc1CNc1ncnc2c1ncn2C1OC(CO)C(O)C1O (stereo not given),inactive
4,O=C(O)c1ccc(-n2nc(-c3ccccc3O)nc2-c2ccccc2O)cc1,8.79 µM (active)
5,O[C@@H](c1cc(C(F)(F)F)nc2c(C(F)(F)F)cccc12)[C@H]1CCCCN1,inactive
6,O=C1c2c(O)ccc([N+](=O)[O-])c2C(=O)c2c([N+](=O)[O-])ccc(O)c21,12.7 µM (active) and 6.39 µM (active)
7,O=C(Nc1ccc([N+](=O)[O-])cc1Cl)c1cc(Cl)ccc1O,9.87 µM (active)
8,NC(=O)C(=O)O,inactive
9,Nc1ccn([C@@H]2O[C@H](CO)[C@@H](O)C2(F)F)c(=O)n1,inactive
10,C[C@H]1O[C@@H](O[C@H]2CC[C@@]3(C)[C@H](CC[C@@H]4[C@@H]3C[C@@H](O)[C@]3(C)[C@@H](C5=CC(=O)OC5)CC[C@]43O)C2)C[C@H](O)[C@@H]1O[C@H]1C[C@H](O)[C@H](O[C@H]2C[C@H](O)[C@H](O[C@@H]3O[C@H](CO)[C@@H](O)[C@H](O)[C@H]3O)[C@@H](C)O2)[C@@H](C)O1,inactive
11,COc1c2occc2cc2ccc(=O)oc12,inactive
12,CC[C@@H](C)[C@H]1O[C@]2(CC[C@H]1C)C[C@@H]1C[C@@H](CC=C(C)[C@@H](O[C@H]3C[C@H](OC)[C@@H](O[C@H]4C[C@H](OC)[C@@H](O)[C@H](C)O4)[C@H](C)O3)[C@@H](C)C=CC=C3CO[C@@H]4[C@H](O)C(C)=C[C@@H](C(=O)O1)[C@]34O)O2,39.3 µM (active)
13,COc1c(C)c2c(c(O)c1C/C=C(\C)CCC(=O)OCCN1CCOCC1)C(=O)OC2,inactive
14,OC(c1cc(C(F)(F)F)nc2c(C(F)(F)F)cccc12)C1CCCCN1 (stereo not given),inactive
15,Cn1cnc([N+](=O)[O-])c1Sc1ncnc2nc[nH]c12,inactive
16,Nc1nc(=S)c2[nH]cnc2[nH]1,inactive
17,CC1O[C@@H](O[C@@H]2C(O)C[C@H](O[C@@H]3C(O)C[C@@H](OC4CC[C@@]5(C)C6CC(O)[C@@]7(C)C(C8=CC(=O)OC8)CC[C@@]7(O)C6CC[C@@H]5C4)OC3C)OC2C)CC(O)[C@H]1O (stereo not given in full),inactive
18,N[C@H](C(=O)O)c1ccc(O)cc1,inactive
19,CC(=O)Nc1ccc([C@H](C)C(=O)Nc2ncc(C(C)C)s2)cc1,inactive
20,"Cc1c2oc3c(C)ccc(C(=O)N[C@@H]4C(=O)N[C@H](C(C)C)C(=O)N5CCC[C@H]5C(=O)N(C)CC(=O)N(C)[C@@H](C(C)C)C(=O)O[C@@H]4C)c3nc-2c(C(=O)N[C@@H]2C(=O)N[C@H](C(C)C)C(=O)N3CCC[C@H]3C(=O)N(C)CC(=O)N(C)[C@@H](C(C)C)C(=O)O[C@@H]2C)c(N)c1=O (I: T[dV]P[Sar][NMeV] / II: T[dV]P[Sar][NMeV]; ester I:1-I:C, II:1-II:C; linker I:N-II:N via Actinocin(9to1))",inactive

row,SMILES,Potency
1,Nc1ncnc2c1ncn2[C@@H]1O[C@H](C[C@@H](N)CC[C@H](N)C(=O)O)[C@@H](O)[C@H]1O,inactive
2,O=C1c2cccc3c2[C@@H](CCC3)CN1[C@@H]1CN2CCC1CC2,inactive
3,CCOc1ccc(C2C(=O)N(C3CCCCC3)CC(=O)N2Cc2ccc(F)cc2)cc1OC (stereo not given),inactive
4,C[C@H]1O[C@@H](O[C@H]2[C@@H](O)C[C@H](O[C@H]3[C@@H](O)C[C@H](O[C@H]4CC[C@]5(C)C6C[C@@H](O)[C@]7(C)[C@@H](C8=CC(=O)OC8)CC[C@]7(O)C6CC[C@@H]5C4)O[C@@H]3C)O[C@@H]2C)C[C@H](O)[C@@H]1O (stereo not given in full),inactive
5,CCC(CC)(NC(=O)C(C)C)C(=O)N[C@@H](CCCN=C(N)N)C(=O)NC1(C(=O)NC(c2ccc(F)cc2)c2ccc(F)cc2)CCCC1,inactive
6,CCCCCCCCc1ccc(CCC(N)(CO)CO)cc1,55.5 µM (active)
7,S=c1nc[nH]c2nc[nH]c12,inactive
8,CC(C)C[C@H](NC(=O)[C@H](Cc1ccccc1)NC(=O)c1cnccn1)B(O)O,inactive
9,CC1OC(OC2C(O)CC(OC3C(O)CC(OC4CCC5(C)C(CCC6C5CC(O)C5(C)C(C7=CC(=O)OC7)CCC65O)C4)OC3C)OC2C)CC(O)C1O (stereo not given),inactive
10,C[C@H]1O[C@@H](O[C@H]2[C@@H](O)C[C@H](O[C@H]3[C@@H](O)C[C@H](O[C@H]4CC[C@@]5(C)[C@H](CC[C@@H]6[C@@H]5C[C@@H](O)[C@]5(C)[C@@H](C7=CC(=O)OC7)CC[C@]65O)C4)O[C@@H]3C)O[C@@H]2C)C[C@H](O)[C@@H]1O,inactive
11,"Cc1c2oc3c(C)ccc(C(=O)N[C@@H]4C(=O)N[C@@H](C(C)C)C(=O)N5CCC[C@@H]5C(=O)N(C)CC(=O)N(C)[C@@H](C(C)C)C(=O)O[C@H]4C)c3nc-2c(C(=O)N[C@@H]2C(=O)N[C@@H](C(C)C)C(=O)N3CCC[C@@H]3C(=O)N(C)CC(=O)N(C)[C@@H](C(C)C)C(=O)O[C@H]2C)c(N)c1=O (I: [aThr]V[dP][Sar][NMeV] / II: [aThr]V[dP][Sar][NMeV]; ester I:1-I:C, II:1-II:C; linker I:N-II:N via Actinocin(9to1))",inactive
12,CC[C@@H]1O[C@]2(C=C[C@@H]1C)C[C@H]1C[C@H](CC=C(C)[C@@H](O[C@@H]3C[C@H](OC)[C@H](O[C@@H]4C[C@H](OC)[C@H](O)[C@H](C)O4)[C@H](C)O3)[C@@H](C)C=CC=C3CO[C@@H]4[C@@H](O)C(C)=C[C@@H](C(=O)O1)[C@]34O)O2,inactive
13,CO[C@H]1C[C@@H](O[C@@H]2/C(C)=C/C[C@@H]3C[C@@H](C[C@]4(CC[C@H](C)[C@@H](C5CCCCC5)O4)O3)OC(=O)[C@@H]3C=C(C)/C(=N/O)[C@H]4OC/C(=C\C=C\[C@@H]2C)[C@]43O)O[C@@H](C)[C@H]1O,24.8 µM (active)
14,CO[C@H]1C[C@H](O[C@@H]2/C(C)=C/C[C@@H]3C[C@@H](C[C@]4(CC[C@H](C)[C@@H](C5CCCCC5)O4)O3)OC(=O)[C@@H]3C=C(C)/C(=N/O)[C@H]4OC/C(=C\C=C\[C@@H]2C)[C@]43O)O[C@@H](C)[C@@H]1O,inactive
15,CC=CCC(C)C(O)C1C(=O)NC(CC)C(=O)N(C)CC(=O)N(C)C(CC(C)C)C(=O)NC(C(C)C)C(=O)N(C)C(CC(C)C)C(=O)NC(C)C(=O)NC(C)C(=O)N(C)C(CC(C)C)C(=O)N(C)C(CC(C)C)C(=O)N(C)C(C(C)C)C(=O)N1C (stereo not given),inactive
16,O=c1cc(-c2ccccc2)oc2cc(O)c(O)c(O)c12,4.94 µM (active)
17,CCc1nc(N)nc(N)c1-c1ccc(Cl)cc1,inactive
18,CCOc1ccc(C2C(=O)N(C3CCCCCC3)CC(=O)N2CCc2ccc(Cl)cc2)cc1OC (stereo not given),inactive
19,CC(C)(C)CC(C)(C)c1ccc(OCCOCC[N+](C)(C)Cc2ccccc2)cc1,inactive
20,C[S+](CC[C@H](N)C(=O)O)C[C@H]1O[C@@H](n2cnc3c(N)ncnc32)[C@H](O)[C@H]1O (stereo not given in full),inactive
